Marburg entry inh: blocks Marburg virus binding to or entry into cells. Marburg virus pseudotyped entry inhibition, cell reporter. Potency, µM (top dose mostly 37.8 µM), inactives show top-dose activity change, negative = inhibition, hits mostly inhibitors. actives 1.8% (n = 300,000). AID 540276; calls by dose curve; tested in HEK293 cells; note: potency is the fitted concentration of half-maximal effect
Vaccinia Venus: vaccinia inhibition (Venus reporter). Potency, µM (doses to about 36.5 µM), inactives show at the highest dose activity change, negative = inhibition, most hits filed as inhibitors. Vaccinia virus Venus reporter expression, fluorescence. actives 0.46% (n = 330,000); calls by dose curve; tested in A549 cells; note: potency is the fitted concentration of half-maximal effect; nearly all actives have a fitted effect of over 30% in size
FMDV inh: antivirals against foot and mouth disease virus. FMDV antiviral cell-based qHTS. Potency, µM (highest dose often 57.9 µM), for inactives: top-dose activity change, negative = inhibition, usual class: inhibitors. actives 1.2% (n = 410,000); calls by dose curve; tested in HEK293T cells; note: read-out not given here; potency is the fitted concentration of half-maximal effect; nearly all actives have a fitted effect of over 45% in size
Lassa entry inh: inhibitors of Lassa virus binding or cell entry | Lassa virus pseudotype entry inhibition, cell reporter | Potency, µM (titrated, usually from 37.9 µM), inactives show at the top dose activity change, negative = inhibition, most hits filed as inhibitors | actives 1.2% (n = 300,000); calls by dose curve; tested in HEK293 cells; note: potency is the fitted concentration of half-maximal effect; nearly all actives have a fitted effect of over 50% in size
HCMV antiviral: human cytomegalovirus inhibition; activity change, negative = inhibition, % at 57.5 µM; AID 1259415; HFF cells, HCMV-luciferase reporter, 72 h; hits give low values; actives 4.5% (n = 410,000); in the data active = activity change below about -60%; inconclusive = no clear call, values can overlap the other calls; inactive = above about -39%
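Steps: HFFs plated, 16 h 37C; compounds added; HCMV-luciferase added to MOI 1 PFU/cell; 72 h 37C; OneGlo reagent, 5 min room temperature; luminescence read, normalized to controls.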
VACV mCherry inh: inhibitors of vaccinia virus infection (mCherry reporter signal); Vaccinia virus mCherry reporter infection, fluorescence; Potency, µM (series often up to 36.5 µM), for the others: top-dose activity change, negative = inhibition, actives largely listed as inhibitors; actives 0.63% (n = 310,000); AID 720579; calls by dose curve; tested in A549 cells; note: potency is the fitted concentration of half-maximal effect; nearly all actives have a fitted effect of over 35% in size
The depositor's hits bear a star; i = inactive; ? = inconclusive; · = no result shown; ! = not active in a repeat; [ ] = dose if it differs, or a comment. Most compounds without a hit are left out; they make up all but 6.5% or so of the library. % is set by controls: 0 for no effect and ±100 for the full control effect.

SMILES	Marburg entry inh	Vaccinia Venus	FMDV inh	Lassa entry inh	HCMV antiviral	VACV mCherry inh
CCc1ccc(-c2csc3ncn(CC)c(=O)c23)cc1	·	-21%	-11%	·	-18	i
O=C(COc1ccccc1F)Nc1ccc2c(c1)CCC2	?	-7%	32%	4%	85	-13%
CC(C)(C)N(NC(=O)Nc1ccc(Cl)c(Cl)c1)C(=O)c1ccccc1	?	13µM*	?	?	-80*	-25%[1.46 µM]
COc1ccc(N2CCC[C@@H]2/C=C/C(=O)OCc2ccccc2)cc1	·	·	·	·	7	·
Fc1cnc(N/N=C/c2ccc(-c3ccc(Br)cc3)o2)nc1N1CCOCC1	0%[46.1 µM]	-14%	-16%	5%[46.1 µM]	5	i
CC(=O)Nc1cccc(C(=O)/C=C/c2ccc(F)cc2)c1	?	-25%	?	?	-99*	-22%
O=C(CSc1nc2c([nH]c3ccccc32)c(=O)n1-c1ccccc1)N1CCCC1	·	-4%	-11%	?	3	-7%
O=C(c1ccc(COc2ccc(Cl)cc2)o1)N1N=C(C(F)F)CC1(O)C(F)F (stereo unspecified)	-30%	?	?	-16%	-70*	-34%
COC1=CC2C(=O)C(C(c3ccccc3)C2C)C1(C)O (stereo unspecified)	1%[14.2 µM]	·	·	·	·	·
CCOC(=O)N1CC(C)N(CC(O)CN2CCOCC2)CC1C (stereo unspecified)	4%[46.1 µM]	-1%	0%	7%[46.1 µM]	-88*	-13%
Cc1cccc(NC(=O)c2ccc(S(=O)(=O)N3CCC(C)CC3)cc2)n1	?	?	32µM*	2%	-77*	?
O=[N+]([O-])c1ccc2cn(-c3ccccc3)nc2c1	?	-10%	6%	-1%	-68*	i
CCCN(C/C=C\I)[C@@H]1CCc2ccc(O)cc2C1	·	·	-17%	·	·	·
Cc1cc(NC2CCCC2)n2ncc(-c3ccccc3)c2n1	?	-6%	40µM*	?	-90*	3%
O=C(COc1ccccc1[N+](=O)[O-])Nc1ccc(N2CCN(C(=O)c3cccs3)CC2)cc1	?	-23%	13µM*	?	-33	-6%
CCN(CC)C(=O)c1ccc(S(=O)(=O)N2CCC(c3nc4ccccc4s3)CC2)cc1	?	?	·	?	-96*	-10%
CN(CC(=O)Nc1c(Cl)cccc1Cl)C(=O)C1CSC2(C)CCC(=O)N12 (stereo unspecified)	-11%	-15%	-17%	3%	0	-10%
COc1ccc(N2CCN(CCCNC(=O)CCC(=O)N3CCOc4ccc(Cl)cc43)CC2)cc1	?	-17%	-26%	-24%[46.1 µM]	-20	?
COc1ccc(C=CC(=O)c2ccc(OCc3ccccc3)c(OC)c2)cc1OC	·	11µM*	?	·	-87*	28µM*
CC(C)CC(=O)NC(Nc1ccc([N+](=O)[O-])cc1)C(Cl)(Cl)Cl (stereo unspecified)	?	?	32µM*	?	-27	?
CC(=O)c1c(C)[nH]c(C(=O)OCC(=O)Nc2ccc3[nH]c(=O)[nH]c3c2)c1C	2%[46.1 µM]	-11%	15%	17%	64	i
O=C(Nc1cc(C(F)(F)F)ccc1F)C1CCCC1	1%	-5%	22%	-1%	16	-8%
COc1cccc(/C=C/c2nc(C#N)c(NC3CCCCC3)o2)c1	22%[46.1 µM]	-29%	23%	11%[46.1 µM]	-6	?
CCOC(=O)c1c(C)n(-c2ccccc2)c2ccc(OC(=O)c3ccccc3NC(=O)C(C)(C)C)cc12	·	-18%	?	2%[46.1 µM]	-94*	-15%
CCOc1cc(-c2nccc3cc(OC)c(OC)cc23)cc(OCC)c1OCC	13µM*	-12%	?	?	-27	-14%
COC(=O)c1ccc2nc(NC(=O)C(C)(C)C)sc2c1	?	-8%	14µM*	1.1µM*	-63*	i
O=C(c1cccs1)N1C[C@@H](n2cc(C3CC3)nn2)[C@@H](O)C[C@@H]1c1ccc(Cl)cc1	·	·	·	8%[46.1 µM]	·	·
COc1ccc(-c2csc(Nc3ccc(Oc4ccccc4)cc3)n2)cc1	·	-14%	?	·	-65*	13%
CCN1CCN(c2ccc(S(=O)(=O)N3CCCCC3)cc2NC(=O)/C=C/c2ccc(F)cc2)CC1	?	-29%	0%	-15%[46.1 µM]	-9	-10%

Compound activity as filed in PubChem.
